What all share (design): species or system human, MV4-11 + K-562 + COLO205 + SK-N-BE2 + OVCAR-8
The test system of one test is FECH. The settings on record: read-out: apparent Kd, compound concentrations: 100 nM and 1000 nM (sheet 'Samples'), n = 1.
The test system of the next test is FLT3. The note with it: read-out: apparent Kd; compound concentrations: 100 nM and 1000 nM (sheet 'Samples'), CATDS: 0.119493571435742; n = 1.
The subject of a further test is MELK. The note with it: read-out: apparent Kd; compound concentrations: 100 nM and 1000 nM (sheet 'Samples'), CATDS: 0.102611877302843; n = 1.
The subject of another test is MERTK. The note with it: read-out: apparent Kd; compound concentrations: 100 nM and 1000 nM (sheet 'Samples'), CATDS: 0.11247191939654499; n = 1.
In a further test the test system is PDGFRB. The settings on record: read-out: apparent Kd; compound concentrations: 100 nM and 1000 nM (sheet 'Samples'), CATDS: 0.104628993679762; n = 1.
Another test has as its system RET. The note with it: read-out: apparent Kd; compound concentrations: 100 nM and 1000 nM (sheet 'Samples'), CATDS: 0.43241388330783698; n = 1.
The test system of a further test is SIK2. The settings on record: read-out: apparent Kd; compound concentrations: 100 nM and 1000 nM (sheet 'Samples'), CATDS: 0.136273413737004; n = 1.
The test system of another test is PLK1. The settings on record: read-out: apparent Kd, compound concentrations: 100 nM and 1000 nM (sheet 'Samples'), n = 1.
A further test relates to VDAC3. The note with it: read-out: apparent Kd; compound concentrations: 100 nM and 1000 nM (sheet 'Samples'), CATDS: 0.46722570663248902; n = 1.
The test system of another test is EGFR. The note with it: read-out: apparent Kd, n = 1.
The subject of another test is TESK2. The settings on record: read-out: apparent Kd; compound concentrations: 100 nM and 1000 nM (sheet 'Samples'), CATDS: 0.39865436806100402; n = 1.
Another test has as its system MAP2K5. The note with it: read-out: apparent Kd; compound concentrations:100 nM and 1000 nM (sheet 'Samples'); n = 1.
The next test relates to RIPK2. The note with it: read-out: apparent Kd, n = 1.
For a further test, the system named is EPHB6. The settings on record: read-out: apparent Kd; compound concentrations:100 nM and 1000 nM (sheet 'Samples'); n = 1.
For a further test, the system named is PIK3CG. The settings on record: read-out: apparent Kd, compound concentrations: 100 nM and 1000 nM (sheet 'Samples'), n = 1.
A further test deals with EPHA7. The note with it: read-out: apparent Kd; compound concentrations: 100 nM and 1000 nM (sheet 'Samples'), CATDS: 1; n = 1.
The test system of a further test is EIF5B. The note with it: read-out: apparent Kd; compound concentrations: 100 nM and 1000 nM (sheet 'Samples'), CATDS: 0.290212668862731; n = 1.
In the next test the test system is GAK. The settings on record: read-out: apparent Kd; compound concentrations: 100 nM and 1000 nM (sheet 'Samples'), CATDS: 0.38094365160878402; n = 1.
A further test concerns TTN. The settings on record: read-out: apparent Kd; compound concentrations: 100 nM and 1000 nM (sheet 'Samples'), CATDS: 0.640536562241112; n = 1.
The test system of the next test is ERBB3. The settings on record: read-out: apparent Kd; compound concentrations: 100 nM and 1000 nM (sheet 'Samples'), CATDS: 1; n = 1.
Another test concerns YES1. The settings on record: read-out: apparent Kd; compound concentrations:100 nM and 1000 nM (sheet 'Samples'); n = 1.
For the next test, the system named is MAP3K12. The settings on record: read-out: apparent Kd; compound concentrations: 100 nM and 1000 nM (sheet 'Samples'), CATDS: 0.23080963599757501; n = 1.
The subject of the next test is PIK3CD. The settings on record: read-out: apparent Kd; compound concentrations: 100 nM and 1000 nM (sheet 'Samples'), CATDS: 0.65461148719951301; n = 1.
For the next test, the system named is NTRK1. The note with it: read-out: apparent Kd; compound concentrations:100 nM and 1000 nM (sheet 'Samples'); n = 1.
For another test, the system named is PDXK. The note with it: read-out: apparent Kd; compound concentrations:100 nM and 1000 nM (sheet 'Samples'); n = 1.
Setting [1] is: compound concentrations: 100 nM and 1000 nM (sheet 'Samples'), CATDS: 1.
Setting [2] is: compound concentrations:100 nM and 1000 nM (sheet 'Samples').

Where two headings read alike, the source gives them in different places.

Regarding `COc1cc2c(cc1OC)C(=C(Nc1ccccc1)c1cccc(CN)c1)C(=O)N2` [BIBF0846CL], the potency estimated from few doses in the test on FECH (CATDS: 0.35888442724353598) was 0.0621 µM; in the test with FLT3, 0.829 µM; in the test on MELK it was 1.41 µM; with MERTK, 1.01 µM; in the test with PDGFRB, 1.31 µM; in the test on RET, 0.0453 µM. The potency estimated from few doses in the test on SIK2 is 0.56 µM.
`NC(=O)c1sc(-n2cnc3ccccc32)cc1OCc1ccccc1F` [GSK1024306A]: the potency estimated from few doses with FECH (CATDS: 0.40591450620250102) is 2.13 µM; with PLK1 (CATDS: 0.65086071220868402), 0.781 µM.
As for `Cc1nnc(-c2cccc(-c3ccc(C(=O)NCC4CC4)cc3)c2)o1` [GW734508X], the potency estimated from few doses in the test with FECH (CATDS: 0.53771916993111701) was 1.5 µM; with VDAC3, 1.99 µM.
For `Cl.c1ccc(Cn2ncc3cc(Nc4ncnc5ccccc45)ccc32)cc1` [GW273749A], the potency estimated from few doses with EGFR (setting [1]) was 0.0254 µM.
On the same count and under the same terms, the same measure for `COc1cc2ncnc(Nc3ccc(OCc4ccccc4Br)c(Cl)c3)c2cc1OC.Cl` [GI261590A]: 2.23 µM.
Regarding `Cl.O=S(=O)(CCNCc1ccc(-c2ccc3ncnc(Nc4ccc(OCc5cccc(F)c5)c(Cl)c4)c3c2)o1)c1ccccc1` [GW633459A], the potency estimated from few doses in the test on EGFR (compound concentrations: 100 nM and 1000 nM (sheet 'Samples'), CATDS: 0.67043836864821504) is 0.597 µM; in the test with TESK2, 1.83 µM.
For the molecule `Cl.O=C(O[C@H]1CN[C@H](C#Cc2cc3ncnc(Nc4ccc5c(cnn5Cc5ccccc5)c4)c3s2)C1)N1CCOCC1` [GSK200398A_KCGS], the potency estimated from few doses in the test on EGFR (setting [2]) was 0.0267 µM; with MAP2K5, 2.2 µM; in the test with RIPK2 (setting [2]), 0.936 µM.
As for `Cc1cc(-c2ccco2)cc(C)c1/C=C/c1cncc(-c2nn[nH]n2)c1.Cl` [GW458344A], in the test with EPHB6, the potency estimated from few doses is 0.401 µM.
On to `CC(=O)Nc1cccc(C#Cc2cncnc2Nc2ccc(OCc3cccc(F)c3)c(Cl)c2)n1` [GW794726X], for which the potency estimated from few doses with EGFR (compound concentrations: 100 nM and 1000 nM (sheet 'Samples'), CATDS: 0.81532426513796596) is 0.184 µM; in the test with PIK3CG (CATDS: 0.36055601865019399), 1.44 µM.
In the case of `COc1cccc(NC(=O)NCCNc2ccnc(Nc3ccc(F)cc3)n2)c1` [GSK1379879A], the potency estimated from few doses in the test on EPHA7 is 2.4 µM.
As for `COc1ccc(COc2cc(-n3cnc4ccccc43)sc2C(N)=O)cc1` [GSK1024304A], the potency estimated from few doses is 1.71 µM with EIF5B, 1.15 µM in the test with FECH (CATDS: 0.34999062122036301) and 1.03 µM in the test with PLK1 (CATDS: 0.37077800289250101).
Take `C#Cc1cccc(Nc2ncnc3cc(OC)c(OC4CCN(C)CC4)cc23)c1` [BI00007366]: the potency estimated from few doses was 1.3 µM in the test on EGFR (compound concentrations: 100 nM and 1000 nM (sheet 'Samples'), CATDS: 0.27319466125259201); 0.634 µM in the test with GAK; 0.674 µM in the test with RIPK2 (compound concentrations: 100 nM and 1000 nM (sheet 'Samples'), CATDS: 0.36838569788984799).
In the case of `COc1ccc2ncnc(Nc3ccc(OCc4ccccc4)cc3)c2c1.Cl` [GI261520A], the potency estimated from few doses with EGFR (compound concentrations: 100 nM and 1000 nM (sheet 'Samples'), CATDS: 0.82087147453604603) was 0.0672 µM; in the test on PIK3CG (CATDS: 0.25285428644367502) it was 1.24 µM; in the test with RIPK2 (compound concentrations: 100 nM and 1000 nM (sheet 'Samples'), CATDS: 0.26130568040748398), 1.1 µM.
Regarding `CS(=O)(=O)CCNCc1ccc(-c2ccc3ncnc(Nc4ccc(OCc5ccccc5)cc4)c3c2)o1.Cl` [GW458787A], in the test with EGFR (setting [1]), the potency estimated from few doses was 0.0342 µM.
With `c1ccc(COc2ccc(Nc3ncnc4ccc(-c5ccco5)cc34)cc2)cc1` [GW284372X], the potency estimated from few doses in the test with EGFR (compound concentrations: 100 nM and 1000 nM (sheet 'Samples'), CATDS: 0.410036232309059) was 0.781 µM; with TTN, 0.304 µM.
Regarding `Cl.Nc1c(C(=O)c2ccc(CCCN3CCOCC3)cc2)cnn1-c1ccc(F)cc1` [RO1153427-001], the potency estimated from few doses in the test with ERBB3 is 1.82 µM.
Consider `COc1cc2ncnc(Nc3ccc4c(cnn4Cc4ccccc4)c3)c2cc1OC.Cl` [GW282449A], for which the potency estimated from few doses in the test on EGFR (setting [2]) is 0.00129 µM; in the test with MAP2K5, 1.12 µM; in the test with RIPK2 (setting [2]), 0.21 µM; in the test with YES1, 1.11 µM.
In the case of `Cl.Fc1ccccc1COc1ccc(Nc2ncnc3ccc(-c4nnc(C(F)(F)F)o4)cc23)cc1Cl` [GW424170A], the potency estimated from few doses is 0.448 µM in the test with EGFR (compound concentrations: 100 nM and 1000 nM (sheet 'Samples'), CATDS: 0.318491462582081); 1.29 µM with MAP3K12; 0.104 µM in the test with PIK3CD.
For the molecule `Cl.c1ccc(Cc2nc3ccc(Nc4ncnc5ccccc45)cc3[nH]2)cc1` [GR269666A_KCGS], the potency estimated from few doses in the test with EGFR (setting [2]) is 0.076 µM; in the test with NTRK1, 1.11 µM; with PDXK, 1.55 µM.

The record behind these values is publication PMC11062922 (Nature Chemical Biology, 2023).
